Laboratory results as given in PubChem BioAssay (NCI).
About 79,000 compounds went through this panel and 15% of them were active in at least one assay; those are over-represented in the sample as a whole. Cut-off read from the data, not from the text of the source: active = growth inhibition above about 70%; inactive = the rest. Where a SMILES comes first, the peptide text is derived from it. The star is where a group is joined. Cbz = O=C(OCc1ccccc1)*; NHNH2 = NN*

How the values were obtained:
[1] = NCI Yeast Anticancer Drug Screen. Data for the rad50 strain (AID 155);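 note: 0% = growth of vehicle-only cultures of the same strain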; conditions: S. cerevisiae rad50 strain growth inhibition, hits give high values; at 50.0 µM unless noted
Summary of the method: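 Growth of the mutant yeast was measured after compound exposure and referenced to vehicle-treated cultures.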

[2] = NCI Yeast Anticancer Drug Screen. Data for the mec2-1 strain (AID 157); conditions: S. cerevisiae mec2-1 strain, hits give high values; at 50.0 µM unless noted
Summary of the method: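 Test agents were screened against the mec2-1 yeast strain, with defined DNA repair or cell cycle alteration. Growth was scored as inhibition against vehicle-only controls.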

[3] = NCI Yeast Anticancer Drug Screen. Data for the sgs1 mgt1 strain (AID 161);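 note: 0% = growth of cultures given vehicle only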; conditions: S. cerevisiae sgs1 mgt1 strain, hits give high values; at 50.0 µM unless noted
Summary of the method: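 Inhibition of yeast growth, normalised to vehicle-treated controls, is reported for a strain bearing genetic alterations in DNA damage repair.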

[4] = NCI Yeast Anticancer Drug Screen. Data for the cln2 rad14 strain (AID 165);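 note: 0% = growth equal to vehicle treated cultures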; conditions: S. cerevisiae cln2 rad14 strain, hits give high values; at 50.0 µM unless noted
Summary of the method: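 Growth of compound-exposed yeast (cln2 rad14 genotype) measured and expressed as inhibition relative to vehicle.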

[5] = NCI Yeast Anticancer Drug Screen. Data for the bub3 strain (AID 167); conditions: S. cerevisiae bub3 mutant strain, hits give high values; at 50.0 µM unless noted
Summary of the method: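 Whole-cell yeast assay. The mutant strain was incubated with compounds, and growth inhibition was determined by comparison with vehicle-treated cells.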

[6] = NCI Yeast Anticancer Drug Screen. Data for the mlh1 rad18 strain (AID 175); conditions: S. cerevisiae mlh1 rad18 strain growth inhibition, hits give high values; at 50.0 µM unless noted
Summary of the method: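 In this whole-cell yeast screen, a strain with altered DNA damage repair is challenged with compound, and its growth is measured against matched vehicle-treated controls.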

Measured: growth inhibition

O=[N+]([O-])c1ccc(N2N=NC(c3ccccc3)C2(c2ccccc2)N2CCOCC2)cc1 (stereo not given)
inactive: [1] 29.6% | [2] -0.9% | [3] 28.4% | [4] 16.7% | [5] 0.95% | [6] 14.6%

CCCOc1cc2c(cc1C(C)c1ccc(OC)c(C)c1)OCO2 (stereo not given)
inactive: [1] -3.55% | [2] 3.45% | [3] -6% | [4] -87.7% | [5] 4.55% | [6] 4.15%

CC(C)CC(=O)/C=C\c1ccco1
inactive: [1] -15.2% | [2] -33.5% | [3] 1.05% | [4] 1.3% | [5] -10.5% | [6] -7.45%

CCCCNC(=O)c1cc(=O)[nH]c(=O)[nH]1
inactive: [1] 1.5% | [2] -6.55% | [3] 6.6% | [4] 5.6% | [5] -16.1% | [6] 20.1%

NC(CC(=O)c1ccccc1NC=O)C(=O)O (stereo not given)
inactive: [1] 8.85% | [2] -1.4% | [3] -9.95% | [4] -48.6% | [5] -0.95% | [6] 3.25%

O=c1[nH]c(Br)nc2c(N3CCCCC3)c[nH]c12
inactive: [1] 12.7% | [2] -0.45% | [3] -7.2% | [4] 4.35% | [5] -3.05% | [6] 11.6%

O=Cc1ccc(OC(=O)Nc2ccc([N+](=O)[O-])cc2)cc1
inactive: [1] 2.65% | [2] 45% | [3] 33.4% | [4] -2.7% | [5] 46.6% | [6] 47.4%

CCOC(=O)CCC(Br)(Br)Br
inactive: [1] 10% | [2] 16% | [3] 1.7% | [4] 12.8% | [5] 4.6% | [6] 10.2%

COc1cc(C)cc2c1C(C)(C)CCC2(C)C
inactive: [1] 5.4% | [2] -24.6% | [3] -5.8% | [4] -7.15% | [5] 16% | [6] -0.65%

C(=C1CCCCC1)c1ccccn1
inactive: [1] -9.2% | [2] 24.9% | [3] -10.7% | [4] -23.3% | [5] -18.8% | [6] -24.9%

Cc1cc(Cl)ccc1NC(=O)CC/C(CC(=O)C(C)C)=N\NC(=O)C[n+]1ccccc1
inactive: [1] -43.9% | [2] 3.45% | [3] -20.4% | [4] -15.2% | [5] -30.6% | [6] -32.8%

CN1N=CSC12C(=O)N(c1ccccc1)C(=O)N2c1ccccc1 (stereo not given)
inactive: [1] 0.4% | [2] -1.55% | [3] 0.95% | [4] 20.1% | [5] 3.15% | [6] -14.2%

COc1cc2c(cc1C(C)c1ccc(Cl)cc1)OCO2 (stereo not given)
inactive: [1] 12.8% | [2] -1.55% | [3] -1.6% | [4] 21% | [5] 20.2% | [6] 4.9%

Cc1cc(C)c(S(=O)(=O)Oc2ccccc2)c(C)c1
inactive: [1] -14.9% | [2] -7.15% | [3] -8.5% | [4] 1.7% | [5] 11.8% | [6] -36.7%

Cc1ccc(NC(=O)c2ccc(OP(=O)(O)Nc3ccc(C)cc3)cc2)cc1
inactive: [1] -22.6% | [2] -21.8% | [3] -8.05% | [4] -3.15% | [5] -5.2% | [6] -4.1%

CCOC(=O)CCC(NC(=O)OCc1ccccc1)C(=O)NC(CCC(=O)OCC)C(=O)NN (stereo not given) (Cbz-Glu(OEt)-Glu(OEt)-NHNH2; configuration not given here)
inactive: [1] 2.65% | [2] 7.75% | [3] 2.5% | [4] 11.8% | [5] 23.2% | [6] 27.3%

O=C(CCc1ccccc1)On1nnc2ccccc2c1=O
inactive: [1] -19.1% | [2] -14.2% | [3] -29.8% | [4] 9.9% | [5] -14.6% | [6] -29.1%

NC(=O)N/N=C(\C(=O)C(=O)Nc1ccc(Cl)c(C(F)(F)F)c1)c1nc2ccc(C(=O)c3ccccc3)cc2[nH]c1=O
inactive: [1] 25.4% | [2] -1.3% | [3] 38.8% | [4] -37% | [5] -3.35% | [6] 25.1%

Cn1nc(-c2ccccc2)c(C(=O)/C=C/c2ccccc2)c(N2CCCCC2)c1=O
inactive: [1] -27.9% | [2] -11.6% | [3] -11.5% | [4] 3% | [5] 27% | [6] -27.8%

CC(C)C(=O)Nc1ccc(S(=O)(=O)Nc2ccc(N)cc2O)cc1
inactive: [1] -6.8% | [2] 6.6% | [3] 25.1% | [4] 1.25% | [5] 20.1% | [6] -0.75%
